# According to PubChem BioAssay AID488969 (Vanderbilt High Throughput Screening Facility, 2010):
# Over roughly 110,000 compounds, “z-score” has its median near -0.1; the highest 2% begin near 2. The sample holds the highest values, similar compounds and a random draw of the others, so the mix is not that of the screen. Calls of active or inactive are those of the source.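 The calls were made as follows: active = z-score in the third read window above 3 or below -3; inactive = the rest.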 Non-standard residues stand in square brackets, D forms with d. Residues, ends and D or L forms follow the SMILES beside them. ξ: configuration not given here. *: point of attachment. Boc = CC(C)(C)OC(=O)*; ξP = O=C(O)C1CCCN1
# Molecular target: Metabotropic glutamate receptor 8 (Rattus norvegicus) (UniProt P70579)
# Experiment: mGluR8 Gi/Go-coupled signaling modulation – cell-based, rat, thallium flux, HTS, primary screen (AID 488969)
# Details: HEK293 rat mGluR8, GIRK (G protein-gated inwardly rectifying potassium channel) thallium flux, FluoZin2; at 10 µM; stronger effect = higher value; submaximal glutamate (EC20) added with thallium
# Sequence of Metabotropic glutamate receptor 8 (Rattus norvegicus) (P70579 whole entry, looked up): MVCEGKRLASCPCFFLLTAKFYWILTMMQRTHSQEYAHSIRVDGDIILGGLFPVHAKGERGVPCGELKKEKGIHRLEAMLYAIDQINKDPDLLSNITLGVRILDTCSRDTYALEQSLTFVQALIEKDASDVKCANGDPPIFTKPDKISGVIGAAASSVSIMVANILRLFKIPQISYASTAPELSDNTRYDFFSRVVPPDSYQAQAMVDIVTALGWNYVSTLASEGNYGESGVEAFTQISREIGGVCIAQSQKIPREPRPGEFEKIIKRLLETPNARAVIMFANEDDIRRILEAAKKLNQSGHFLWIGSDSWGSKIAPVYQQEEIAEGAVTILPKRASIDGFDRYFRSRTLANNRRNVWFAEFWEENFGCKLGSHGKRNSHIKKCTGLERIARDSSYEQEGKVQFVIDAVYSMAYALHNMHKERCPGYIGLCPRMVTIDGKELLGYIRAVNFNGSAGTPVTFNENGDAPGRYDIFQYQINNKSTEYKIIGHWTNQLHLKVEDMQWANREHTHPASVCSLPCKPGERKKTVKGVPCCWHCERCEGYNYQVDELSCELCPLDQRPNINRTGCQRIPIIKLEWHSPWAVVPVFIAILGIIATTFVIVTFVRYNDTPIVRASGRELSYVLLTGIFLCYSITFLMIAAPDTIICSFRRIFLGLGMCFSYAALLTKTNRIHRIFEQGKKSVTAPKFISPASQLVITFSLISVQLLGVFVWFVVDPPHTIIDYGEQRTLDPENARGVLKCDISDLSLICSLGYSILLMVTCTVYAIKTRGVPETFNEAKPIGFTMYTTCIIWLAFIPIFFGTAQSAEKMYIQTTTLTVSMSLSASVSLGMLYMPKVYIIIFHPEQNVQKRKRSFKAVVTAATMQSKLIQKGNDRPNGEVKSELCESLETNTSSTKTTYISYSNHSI
row,Structure (SMILES),z-score
1,O=c1[nH]c2ccccc2c(=O)n1Cc1ccccc1,0.345
2,CSC(=NC(C)c1ccccc1)NS(=O)(=O)c1cccs1 (stereo not drawn),0.148
3,O=C(Nc1cccnc1)Nc1ccccc1Cl,0.0762
4,O=C(NCCCn1ccnc1)C(Cc1ccc([N+](=O)[O-])cc1)N1C(=O)c2ccccc2C1=O (stereo not drawn),2.67
5,CCN(CC)CCCNc1oc(-c2ccc(OC)c(OC)c2)nc1C#N,-0.222
6,Fc1ccc(-c2cc(-c3nnc4n3CCCCC4)c3ccccc3n2)cc1,-0.316
7,O=C(NC(=S)Nc1ccc(Cl)cn1)c1cccs1,10.3 (active)
8,CCC(NC(=O)Nc1nnc(C(F)(F)F)s1)(C(F)(F)F)C(F)(F)F,0.241
9,OC(CNCC1CCCO1)Cn1c2ccc(Br)cc2c2cc(Br)ccc21 (stereo not drawn),3.72 (active)
10,Cc1ccccc1C(=O)NNC(=S)NC(=O)c1ccccc1,3.78 (active)
11,CCc1nnc(NC(=O)CSc2nnc(-c3c[nH]c4ccccc34)n2CC)s1,5.79 (active)
12,Cc1cc(Nc2ccccc2)nc(NCc2ccccc2)n1,2.34
13,Cc1cccc(-c2nnc(SCC(=O)N3c4ccccc4CCc4ccccc43)n2C)c1,-0.366
14,COc1ccccc1/C=C1\NC(=S)N(CC2CCCO2)C1=O (stereo not drawn),0.246
15,O=C(N/N=C/c1c[nH]c2ccccc12)C1CC1(c1ccccc1)c1ccccc1 (stereo not drawn),-0.618
16,CS(=O)(=O)Nc1ccc(-c2n[nH]c(=S)n2-c2ccccc2)cc1,0.118
17,CC1CCCCN1CCNC(=O)c1cc2c(=O)n(C)c3ccccc3c2n1C (stereo not drawn),1.88
18,O=C(CN1CCNCC1)Nc1ccc(Oc2ccccc2)cc1,2.35
19,COC(=O)CNC(=O)C1CCCN1C(=O)OC(C)(C)C (stereo not drawn) (Boc-[ξP]-Gly-OMe),-0.536
20,COCCNC(=O)CS(=O)Cc1nc(-c2ccc(Cl)cc2)oc1C (stereo not drawn),0.00619

row,Structure (SMILES),z-score
1,O=C(CC1NCCNC1=O)OCCCc1ccccc1 (stereo not drawn),1.22
2,CCOC(=O)c1cc2nc(-c3ccco3)cc(C(F)(F)F)n2n1,-1.72
3,O=S(=O)(c1ccccc1)c1nc(-c2ccccc2)oc1N1CCCCC1,-0.0433
4,Cc1cccc(Sc2ccc([N+](=O)[O-])cn2)c1,-1.63
5,CCc1cc(C(=O)NNC(=S)Nc2cccc(C)c2)cs1,7.17 (active)
6,Cc1ccc(OCC(=O)N2N=C(C(F)(F)F)CC2(O)C(C)(C)C)cc1C (stereo not drawn),3.56 (active)
7,CC(=O)Nc1nc2ccccc2n1CCN(C)C,-0.911
8,O=C(Nc1cc(Cl)ccc1Oc1ccccc1)c1ccccc1F,3.37 (active)
9,Cc1oc(-c2ccccc2)nc1CC(=O)O,-0.979
10,Clc1ccccc1CSc1nc2ccncc2[nH]1,0.533
11,Cc1ccc(S(=O)(=O)CC(C)N2CCN(C3CCCCC3)CC2)cc1 (stereo not drawn),1.44
12,O=C(CSc1cc(Cl)ccc1Cl)NCC1CCCO1 (stereo not drawn),-0.0958
13,Cc1cc(C)c(C)c(S(=O)(=O)NNC(=O)c2cccc(S(=O)(=O)N3CCOCC3)c2)c1C,-0.174
14,CCc1sc(C(=O)Nc2ccc(F)cc2C)cc1C,-0.0957
15,Cc1ccc(S(=O)(=O)NCc2c(-c3ccccc3)c3cc(Cl)ccc3[nH]c2=O)cc1,-0.178
16,COc1ccc(OC)c(CCNC(=O)Cn2sc3nc(C)cc(C)c3c2=O)c1,2.22
17,Cc1cc(NCCN2CCOCC2)n2nc(C)c(-c3ccc(Cl)cc3)c2n1,-0.362
18,Cc1scc(-c2n[nH]c(=S)n2C(C)c2ccccc2)c1C (stereo not drawn),-1.43
19,CCOC(=O)c1c(C=O)c(C)n(Cc2ccc(Cl)cc2)c1C,0.0766
20,Cc1ccc(Nc2nnc(-c3ccncc3)s2)c(Br)c1,0.13

row,Structure (SMILES),z-score
1,O=C(COc1ccccc1)NNC(=S)NC(=O)c1ccc(Cl)cc1Cl,5.19 (active)
2,CN(C#N)c1nc(Cl)nc(Nc2cccc(Cl)c2)n1,-0.113
3,CCn1c(=NC(=O)CSC(C)=O)sc2cc(F)ccc21,0.658
4,COC(=O)Oc1cncc(C(=O)O)c1,-0.0704
5,C=CCn1c(SCC(=O)c2[nH]c(C)c(C(=O)OCC)c2C)nc2scc(-c3ccc(OC)c(OC)c3)c2c1=O,-0.123
6,O=[N+]([O-])c1ccc(NC(=S)N2CCN(c3ccc(F)cc3)CC2)cc1,-0.0841
7,CC(=O)c1c(C)[nH]c(C(=O)COc2ccc(C#N)cc2)c1C,-0.0197
8,COC(=O)c1ccc(NC(=S)NC(=O)c2cc(-c3ccccc3)nc3ccccc23)cc1,8.36 (active)
9,N#Cc1c(N2CCN(C(=O)c3ccccc3Cl)CC2)nc(-c2ccccc2)c2c1CCCC2,-0.453
10,O=C(CN1CCOCC1)Nc1ccc(Oc2ccccc2)cc1,1.91
11,Cc1ccc(Cn2c(SCC(N)=O)nc3c2c(=O)n(C)c(=O)n3C)cc1,-0.328
12,COC(=O)CCC(=O)Nc1ccc(C)cc1OC(=O)CCC(=O)OC,0.273
13,Cn1c(NC(=O)COc2ccccc2)cc(=O)n(C)c1=O,0.597
14,CC(=C/c1ccccc1)/C=N/n1c(-c2ccco2)n[nH]c1=S,2.16
15,CC(C)CC(C(=O)O)N(Cc1ccccc1)Cc1ccccc1 (stereo not drawn),-0.132
16,CCOC(=O)C1CCCN(C(=O)c2cc(-c3ccc(C)cc3)on2)C1 (stereo not drawn),-0.235
17,CCOCCn1c(CN(Cc2ccccc2)Cc2ccccc2)nc2c1c(=O)n(C)c(=O)n2C,0.389
18,c1ccc2sc(C3CCN(Cc4nnnn4Cc4ccc5c(c4)OCO5)CC3)nc2c1,0.227
